Laboratory results reported in PubChem BioAssay (NCATS).
Some of the results follow. Results filed as inconclusive are left out. Calls of active or inactive are those of the source. Calls follow the shape of the dose curve; as a rule, active = well fitted inhibition curve with a large enough effect; inconclusive = small, poorly fitted or top-dose-only effect; inactive = flat fitted curve, though single readings scatter.

Target: Flap endonuclease 1 (Homo sapiens) (UniProt P39748)
Assay: qHTS Assay for the Inhibitors of FEN1: Confirmatory Assay for Cherry-picked Compounds (AID 720498); also: nearly all actives have a fitted effect of over 60% in size
Details: FEN1 flap cleavage, TAMRA/BHQ2 fluorogenic DNA substrate
Source text: The major human flap endonuclease FEN1 is an efficient structure-specific enzyme that recognizes and cleaves a 5'-unannealed DNA flap. It belongs to the RAD2 family nucleases, which are involved in DNA metabolism and are highly conserved in prokaryotes and eukaryotes. FEN1 is a key enzyme in DNA replication, repair and maintenance of genomic stability. 5'-flap removal by FEN1 is critical for Okazaki fragment processing during lagging strand DNA synthesis, long-patch base excision repair (LP BER), and regulating or facilitating recombination events. […] Cells from fen1-/- blastocysts show increased apoptotic cell death after ionizing radiation treatment, and chicken cells lacking the fen1 gene are hypersensitive to DNA alkylating agents, e.g. methylmethane sulfonate (MMS) and N-methyl-N'-nitro-N-nitrosoguanidine (MNNG), as well as hydrogen peroxide. […] Elevation of FEN1 in hormone refractory human prostate cancer cells also correlates with resistant to various anticancer agents including ionizing radiation, doxorubicin, paclitaxel and vinblastine. […] This assay is used to confirm the activity of selected compounds against the human Fen1. Inhibition is the desired outcome for this screen. NIH Chemical Genomics Center [NCGC] NIH Molecular Libraries Probe Centers Network [MLPCN] MLPCN Grant: MH092154 Assay Submitter (PI): David Wilson, National Institute of Aging
Three uL of reagents (buffer in column 3 and 4 as negative control and 10 nM FEN1 in columns 1, 2, and 5-48) were dispensed into 1,536-well black solid-bottomed plate. Compounds (23 nL) were transferred via Kalypsys pin tool equipped with 1536-pin array (10 nL slotted pins, V&P Scientific, San Diego, CA). The plates were then incubated for 15 min at room temperature, and 1 uL substrate (50 nM final concentration) were added to start the reaction read twice at 0 min read and 15 min on ViewLux reader equipped with 525 nm excitation and 598 nm emission filters. Throughout the screen, reagent bottle and all liquid lines were chilled and made light-tight to minimize reagent degradation. FEN1 Substrate. All oligodeoxynucleotides were purchased from Biosearch Technologies, Inc., (Novato, CA). Double-stranded DNA substrate containing double flap strands for fluorogenic assay was prepared from three oligodeoxynucleotides: quencher (5'-TCACCCTCGTACGACTCATCCAAAAAAGC - BHQ2), flap (5'-Tamra-GC AAAAAATTTATTCATCAACTGACATCTCCTAC) and template (5'-GT AGGAGATGTCAGTTGATGAATTGAGTCGTACGAGGGTGA-3') strand by annealing. The 5' end of the downstream flap strand was labeled with 6-carboxytetramethyl rhodamine (6-TAMRA) as the fluorophore donor, whereas the 3' end of the quencher flap strand was labeled with a Black Hole Quencher-2 (BHQ-2) as the matching quencher.
Potency is read from the fitted curve at half-maximal effect.

Chain of Flap endonuclease 1 (Homo sapiens) (P39748 whole entry, looked up): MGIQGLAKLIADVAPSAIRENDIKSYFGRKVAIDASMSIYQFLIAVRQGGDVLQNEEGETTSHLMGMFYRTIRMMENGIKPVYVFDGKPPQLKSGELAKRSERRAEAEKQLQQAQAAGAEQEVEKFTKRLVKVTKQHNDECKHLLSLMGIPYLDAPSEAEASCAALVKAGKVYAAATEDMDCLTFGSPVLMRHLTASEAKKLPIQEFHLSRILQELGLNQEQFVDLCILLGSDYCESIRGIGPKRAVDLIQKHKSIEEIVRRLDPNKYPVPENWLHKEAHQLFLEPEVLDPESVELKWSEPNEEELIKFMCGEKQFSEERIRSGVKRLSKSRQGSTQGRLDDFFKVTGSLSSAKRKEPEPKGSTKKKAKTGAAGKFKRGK

Potency, active:
O=[N+]([O-])c1ccc(C=Nc2ccc(Cl)cc2Cl)s1 6.75 µM
c1ccc2cc3c(NCCN4CCOCC4)ccnc3cc2c1 37.9 µM
O=C(O)C(c1ccccc1)N1C(=O)/C(=C\c2ccc(-c3cccc(Cl)c3)o2)SC1=S (configuration not stated) 75.7 µM
CCc1ccc2nc3sc(C(=O)Nc4nnc(CC)s4)c(N)c3cc2c1 60.1 µM
O=C(CCNC(=O)c1ccccc1)NN=Cc1ccc(Br)o1 84.9 µM
O=C(COC(=O)c1ccc([N+](=O)[O-])o1)NC12CC3CC(CC(C3)C1)C2 8.49 µM
COCCNC(=O)Nc1ccc2nc(-c3ccco3)c(-c3ccco3)nc2c1 19 µM
CCN1CCN(CCCNC(=O)c2ccc3c(c2)sc2nc(-c4ccc(OC)cc4)cn23)CC1 33.8 µM
COc1cc(NC(=O)COC(=O)c2ccc([N+](=O)[O-])s2)cc(OC)c1OC 6.01 µM
O=C(CSc1nc2ccccc2c(=O)[nH]1)Nc1nc(-c2ccc(Br)cc2)cs1 60.1 µM
CCOc1cccc2c1N[C@@H](c1ccc(C(=O)O)cc1)[C@H]1CC=C[C@@H]21 47.8 µM
Cc1ccc(C(=O)O)cc1-c1ccc(/C=C2\SC(=O)N(CC(=O)Nc3ccc4c(c3)OCO4)C2=O)o1 19 µM
COc1ccc(Cc2nnc(NC(=O)Cc3cccs3)s2)cc1 84.9 µM
COc1nc(N=C(N)N)nc2c(C)cccc12 33.8 µM
CC(=O)OC1CCC2(C)C(=CCC3C4CC(=O)N(O)C(=O)C4(C)CCC32)C1 (configuration not stated) 23.9 µM
CN(C)CCNC(=O)c1ccc(Cl)c2cc3ccccc3nc12 13.5 µM
C=CC1=C(C(=O)O)N2C(=O)[C@@H](NC(=O)/C(=N/OCC(=O)O)c3csc(N)n3)[C@H]2SC1 33.8 µM
COc1ccc2[nH]c3c(C)c4cc[n+](C)cc4c(C)c3c2c1 1.35 µM
CCN(CC)c1ccc2cc(C(N)=O)/c(=N\NC(=O)c3ccncc3)oc2c1 33.8 µM
CCN1CCN(CCNC(=O)c2ccc3c(c2)NC(=O)/C(=C\c2ccc(OC)c(OC)c2)S3)CC1 33.8 µM
CN1CCN(CCCNC(=O)c2ccc(/C=C3\Oc4ccccc4N(Cc4ccc(Cl)cc4)C3=O)cc2)CC1 23.9 µM
CC(=O)Nc1ccc(Nc2c3ccccc3nc3ccccc23)cc1 30.1 µM
